Rows were chosen to be rich in hits. Some 18% of all compounds tested hit in one or more screens of this group.
IL-1B inflam inh – inflammasome signaling inhibition, IL-1 beta readout. THP-1 LPS/ATP IL-1B secretion, AlphaLISA, 16 h; hits give low values. activity change, % at 57.5 µM. actives 4.7% (n = 360,000). AID 743279; in the data active = activity change below about -50%; inconclusive = mostly about -30% to -49%; also: % is scaled to controls: 0 for no effect and ±100 for the full control effect
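THP-1 cells pretreated 1 hr with compounds (up to 57.5 uM final), then stimulated with LPS (250 ng/mL final) plus ATP (1.25 mM final); secreted IL-1B measured by AlphaLISA after 16 hr, decreased signal indicating inhibition.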
HepG2 tox – kills HepG2 cells in TGF-b inhibitor counter-screen | Potency, µM (series often up to 46.1 µM), for the others: at the top dose activity change, negative = cytotoxicity, hits mostly cytotoxic | HepG2 CAGA-GFP viability, ATP luminescence, 18 h | actives 0.76% (n = 410,000) | AID 588856; also: potency is read from the fitted curve at half-maximal effect
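CellTiter-Glo luminescence gave cytotoxicity after 18 hours at 37 degrees C. The cells were HepG2 CAGA-GFP in 1% FBS DMEM, stimulated with 500 pg/mL TGF-beta after compound addition. %Activity was normalised to no-cell wells (complete cell-killing) and DMSO (no toxicity), and curves were fitted and classified.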
TDP1 inh – TDP1 (human) enzyme inhibition. Potency, µM (titrated, usually from 130 µM), inactives show top-dose activity change, negative = inhibition, most hits filed as inhibitors. actives 0.28% (n = 350,000). recombinant TDP1, AlphaScreen DNA substrate cleavage; also: potency is read from the fitted curve at half-maximal effect; % is scaled to controls: 0 for no effect and ±100 for the full control effect; nearly all actives have a fitted effect of over 40% in size
Target sequence (Q9NUW8 whole entry, looked up): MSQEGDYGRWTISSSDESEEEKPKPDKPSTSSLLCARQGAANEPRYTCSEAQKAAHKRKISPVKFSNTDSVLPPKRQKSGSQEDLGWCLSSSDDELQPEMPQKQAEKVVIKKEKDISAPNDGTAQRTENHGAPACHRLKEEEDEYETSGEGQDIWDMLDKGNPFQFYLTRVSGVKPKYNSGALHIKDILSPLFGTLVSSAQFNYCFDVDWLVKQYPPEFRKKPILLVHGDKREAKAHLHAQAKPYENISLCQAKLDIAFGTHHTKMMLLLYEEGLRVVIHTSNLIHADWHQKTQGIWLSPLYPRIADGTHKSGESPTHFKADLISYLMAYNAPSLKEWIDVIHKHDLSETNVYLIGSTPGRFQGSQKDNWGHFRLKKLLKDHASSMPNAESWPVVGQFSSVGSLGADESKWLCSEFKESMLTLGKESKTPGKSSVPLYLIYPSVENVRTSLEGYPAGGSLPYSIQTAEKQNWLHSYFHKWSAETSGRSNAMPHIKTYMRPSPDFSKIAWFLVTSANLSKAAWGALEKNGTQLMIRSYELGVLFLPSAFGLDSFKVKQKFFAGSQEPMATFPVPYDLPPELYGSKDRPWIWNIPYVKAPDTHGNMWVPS
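E. coli-derived human Tdp1, 1 nM final. Cpd preinc 15 min RT; substrate 15 nM final, 5 min RT; AS bead mix 10 ug/ml final, 10 min RT. Signal loss = tyrosine-FITC cleavage. No-enzyme wells = max signal.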
TDP1 cell CPT – DT40-hTDP1 cell growth loss with CPT; chicken DT40 Tdp1-/-;hTDP1 cells + 20 nM CPT, ATP luminescence, 48 h; Potency, µM (series often up to 46.2 µM), for inactives: at the highest dose activity change, negative = growth inhibition, most hits filed as inhibitors; actives 12% (n = 420,000); AID 686979; also: potency is read from the fitted curve at half-maximal effect; % is scaled to controls: 0 for no effect and ±100 for the full control effect; nearly all actives have a fitted effect of over 55% in size
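Chicken DT40 Tdp1-/- cells stably complemented with human TDP1 were seeded at 400 cells/well in medium containing 20 nM camptothecin, exposed to pin-transferred compounds, and grown at 37 °C for at least 48 hr. Viability was read as ATP luminescence.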
DT40 TDP1 no CPT – qHTS for Inhibitors of human tyrosyl-DNA phosphodiesterase 1 (TDP1): qHTS in cells in absence of CPT; DT40 Tdp1-/- hTDP1 cells, no CPT, ATP luminescence, 48 h; Potency, µM (highest dose often 46.2 µM), for the others: at the top dose activity change, negative = growth inhibition, hits mostly inhibitors; actives 15% (n = 420,000); AID 686978, 2013; also: potency is read from the fitted curve at half-maximal effect; % is scaled to controls: 0 for no effect and ±100 for the full control effect; nearly all actives have a fitted effect of over 55% in size
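Growth of hTDP1-complemented DT40 Tdp1-knockout cells is measured by ATP luminescence after at least 48 hr compound exposure at 37 °C, with DMSO substituting for the 20 nM CPT used in the parallel screen.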
TGFb SMAD3 inh – inhibitors of TGF-b signaling; AID 588855; HepG2 CAGA-GFP TGF-b/SMAD3 reporter, GFP fluorescence, 18 h; TGF-beta stimulated, 500 pg/mL final; Potency, µM (top dose mostly 46.1 µM), inactives show at the highest dose activity, negative = inhibition, usual class: inhibitors; actives 1.2% (n = 410,000); also: potency is read from the fitted curve at half-maximal effect; % is scaled to controls: 0 for no effect and ±100 for the full control effect; nearly all actives have a fitted effect of over 65% in size
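Per well, imaged GFP fluorescence of HEPG2 CAGA-GFP cells gives the signal; cells get compound, then TGF-beta (500 pg/mL final), 18 h at 37 degrees C; %Activity versus -TGF-beta and +DMSO controls.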
The depositor's hits bear a star; i = inactive; ? = inconclusive; nt = not tested or not shown; [ ] = remark or other dose. Unless noted, calls follow the shape of the dose curve; as a rule, active = well fitted curve in the direction sought with a large enough effect; inconclusive = small, poorly fitted or top-dose-only effect, or another doubt; inactive = no such curve, though single readings can be large; an effect the other way counts as inactive or inconclusive.

SMILES	IL-1B inflam inh	HepG2 tox	TDP1 inh	TDP1 cell CPT	DT40 TDP1 no CPT	TGFb SMAD3 inh
CCOC(=O)C1CCCN(C(=O)c2ccco2)C1 (configuration not stated)	4.8	2.1%	0.0%	1.2%	2.6%	-5.1%
COc1ccc(OC)c(-c2csc(NC(=O)CSCc3c(C)noc3C)n2)c1	-5.3	1.1%	nt	?	?	-18.2%
COCCNC(=O)/C(C#N)=C/c1c(N2CCN(C)CC2)nc2ccccn2c1=O	-17.9	-5.9%	nt	0.5%	-5.8%	0.8%
COc1cccc(C2c3[nH]c4ccccc4c3CCN2Cc2cnc(C)s2)c1OC (configuration not stated)	-8.2	-2.8%	5.4%	?	14.6µM*	13.6%
CN(C)C(=O)c1cc2c(c(-c3cccc(C4=CCCCC4)c3)n1)[C@@H](CCO)N(S(=O)C(C)(C)C)C2 (some centres not stated)	-18.9	-1.1%	nt	1.0%	-17.5%	-0.5%
COc1ccc(S(=O)(=O)c2cnc3ccccc3n2)cc1	-57.6*	2.3%	0.5%	?	?	-24.5%
COc1ccc(NC(=O)CN(C)C(=O)Cc2ccc(-c3ccccc3)cc2)cc1	21.9	-34.8%	0.0%	1.6%	?	-0.5%
Cc1ccc(C(=O)Nc2ccc(N3CCOCC3)cc2)cc1S(=O)(=O)N1CCCCC1	29.2	1.2%	-6.2%	?	?	?
Cc1cc(C)cc(NC(=O)c2cccc(N3CCCS3(=O)=O)c2)c1	nt	-23.1%	-2.6%	14.6µM*	?	11.3%
CCCCOc1cccc(C(=O)NNC(=S)NC2CCCCC2)c1	3.4	-18.2%	10.4%	?	16.4µM*	?
N#Cc1ccc(-c2nc3ccc(Br)cn3c2Cc2ccsc2)cc1	-18.6	-63.0%	nt	-100.3%	-98.7%	-7.2%
O=C(NCc1ccccc1)C(C1CC1)n1c(Cc2cc(F)cc(F)c2)nc2ccccc21 (configuration not stated)	-9.5	nt	nt	?	18.4µM*	nt
COc1ccc(CNC(=O)c2cnn(-c3ccc(C)cc3)c2C2CCN(C(=O)OC(C)(C)C)CC2)cc1	nt	-12.8%	0.0%	9.2µM*	20.6µM*	?
Cc1ccccc1-c1cnc(C(O)c2ccccc2)[nH]1 (configuration not stated)	0.0	4.2%	nt	-20.1%	-5.3%	20.6%
COc1ccccc1NS(=O)(=O)c1cc(N/C(=N\S(=O)(=O)c2ccccc2)c2ccc(F)cc2)ccc1Cl	-8.2	-18.5%	-2.7%	18.4µM*	nt	1.3%
Cc1c(NC(=S)NC(=O)c2ccc(Cl)cc2)c(=O)n(-c2ccccc2)n1C	-4.4	7.4%	nt	13.4%	1.2%	2.2%
CC(C)C1C(=O)N(Cc2cn(Cc3ccco3)nn2)CCS(=O)(=O)N1Cc1ccc(-c2cccc(N(C)C)c2)cc1 (configuration not stated)	-29.7	-4.3%	nt	?	16.4µM*	8.2%
CC(C)(C)C(=O)N(CCN(C(=O)C(C)(C)C)c1ccccc1)c1ccccc1	0.9	0.0%	6.7%	?	?	?
COc1ccc(O)c(CN2CCC3(CC2)c2ccccc2[C@@H](NC(=O)c2cccc(F)c2)[C@@H]3OC)c1	nt	nt	nt	-6.1%[9.04 µM]	16.4µM*	nt
Cc1ccc(S(=O)(=O)N2CCN(C(=O)NCc3ccc(C(=O)O)cc3)CC2)cc1	-4.8	7.9%	1.7%	-4.0%	-11.2%	-6.4%
OCCNc1nc(-c2ccccc2)c2cc(Cl)ccc2n1	-19.3	-27.7%	-2.4%	-2.9%	-18.6%	0.2%
O=c1cc(-c2ccccc2)oc2c(O)c(O)ccc12	nt	nt	-1.1%[56.1 µM]	?	?	nt
COc1ccc(C(CNC(=O)COc2ccccc2C)N2CCOCC2)cc1 (configuration not stated)	0.1	10.5%	-12.5%	20.6µM*	16.4µM*	3.7%
CCN(CC)C(=O)Cn1cc(S(=O)(=O)CC(=O)Nc2ccccc2C)c2ccccc21	4.2	-3.8%	nt	-25.7%	3.0%	1.8%
CCc1ccc(NC(=O)C2=CC(c3ccc(OC)c(OC)c3)=NS(=O)(=O)N2C)cc1	-13.3	-6.1%	nt	11.6µM*	18.4µM*	?
SMILES	IL-1B inflam inh	HepG2 tox	TDP1 inh	TDP1 cell CPT	DT40 TDP1 no CPT	TGFb SMAD3 inh
CCCN(CC(=O)Nc1ccccc1Br)CC(=O)Nc1ccc(F)c(F)c1F	?	10.0%	0.6%	?	?	?
Cc1sc2nc(CSCC(=O)Nc3ccccc3C#N)[nH]c(=O)c2c1C	1.4	0.9%	-2.6%	?	16.4µM*	2.6%
CC1(C)C(=O)N(c2ccccc2)C1c1ccccc1O (configuration not stated)	-3.6	-34.2%	nt	?	16.4µM*	?
Cc1cc(NC(=O)CCS(=O)(=O)c2ccc3c(c2)NC(=O)C(C)S3)ccc1Br (configuration not stated)	65.4	-66.3%	nt	?	?	11.2µM*
Cc1cccc(NCc2cc(Cl)ccc2O)n1	-78.6*	-8.4%	2.2%	-26.4%	-14.2%	-0.8%
CCCNC(=O)C1(C)CCCN(C(=O)COc2ccc(C(C)(C)C)cc2)C1 (configuration not stated)	21.0	-12.7%	nt	29.1µM*	16.4µM*	-2.9%
Cc1ccc(C)c(S(=O)(=O)NCCCc2ccccc2)c1	-56.9*	-27.4%	nt	31.6%	-15.0%	-12.8%
O=C(Cc1cccs1)NNC(=S)NCc1ccc(Cl)cc1	20.1	-8.3%	7.6%	-6.6%	-20.6%	-29.0%
O=C(Nc1cc(S(=O)(=O)N2CCCCC2)ccc1Cl)c1ccccc1NS(=O)(=O)c1ccc(F)cc1	-21.5	-29.0%	4.5%	5.17µM*	2.59µM*	3.55µM*
COCCCNC(=S)Nc1cc2oc3ccccc3c2cc1OC	-2.7	-22.5%	7.0%	8.2µM*	6.51µM*	0.0%
Cc1cc(=O)[nH]c(SCC(=O)Nc2ccc3c(c2)CCC3)c1C#N	30.0	-14.9%	1.7%	0.9%	-4.0%	-17.0%
CCC(Sc1nc2nccnc2c(=O)n1Cc1ccc(F)cc1)C(=O)NC1CCCCC1 (configuration not stated)	nt	-27.2%	2.6%	20.6µM*	?	-54.9%
CCOc1ccc(Cn2c(CNS(=O)(=O)c3ccc(Cl)s3)nc3cccnc32)cc1	nt	-25.5%	5.5%	18.4µM*	?	?
Cc1cccc(COC[C@H](Cc2ccccc2)N2CCN(C(=O)c3cccc(Cl)c3)CCC2=O)c1	-8.4	nt	3.1%	?	?	nt
CC(=O)c1c(C)[nH]c(C(=O)CN2CCN(S(=O)(=O)c3ccccc3[N+](=O)[O-])CC2)c1C	-7.0	-8.6%	3.3%	20.6µM*	13µM*	-31.4%
CC(=O)OC[C@H]1O[C@@H](O/N=C(\C)CCN2CCCCc3nc(C)c(C)cc32)[C@H](OC(C)=O)[C@@H](OC(C)=O)[C@H]1OC(C)=O	nt	nt	3.7%[21 µM]	nt	nt	nt

Bioassay records: PubChem, National Center for Advancing Translational Sciences (NCATS)
